The text below walks through data of paper PMC7862700, “An all-to-all approach to the identification of sequence-specific readers for epigenetic DNA modifications on cytosine”.

Common to all, as to assay: DAPPL (digital affinity profiling via proximity ligation, sequencing); 10 mM Tris-HCl pH 7.5, 50 mM NaCl, 1 mM DTT, 4% glycerol, room temperature, 30 min; GST-TFs on glutathione beads, 16-mer random dsDNA library, 0.1% formaldehyde crosslink after washing; high values mean tight binding
Conditions in all cases: protein: recombinant; tags: N-terminal GST; dsDNA, one strand shown

One experiment deals with T1, ELK1 (Homo sapiens, UniProt P19419 1-428).
T1 sequence: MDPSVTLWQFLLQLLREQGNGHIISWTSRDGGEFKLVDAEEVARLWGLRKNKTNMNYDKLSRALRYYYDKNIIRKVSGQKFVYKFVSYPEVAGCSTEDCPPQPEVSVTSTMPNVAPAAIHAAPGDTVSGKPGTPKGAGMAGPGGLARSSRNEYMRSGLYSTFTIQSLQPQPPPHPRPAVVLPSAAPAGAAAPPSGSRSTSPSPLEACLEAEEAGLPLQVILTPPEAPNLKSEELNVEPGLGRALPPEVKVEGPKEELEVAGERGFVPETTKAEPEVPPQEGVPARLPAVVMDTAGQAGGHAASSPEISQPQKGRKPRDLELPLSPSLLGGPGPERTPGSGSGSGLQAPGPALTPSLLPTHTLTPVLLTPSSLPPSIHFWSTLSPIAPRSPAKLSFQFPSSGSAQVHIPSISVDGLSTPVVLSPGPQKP
The gist of the method: (§1)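 Beads coated with glutathione captured GST-fused human transcription factors that had been expressed in yeast, and the factors were then given DNA barcodes and pooled with a tag-only sample. The pools were incubated with 200 nmole of a random double-stranded 16-mer DNA library in Tris/NaCl/DTT/glycerol buffer for 30 min at room temperature, washed, crosslinked with 0.1% formaldehyde and proximity-ligated with BsaI/T4 ligase at 37 °C for 1 h. PCR amplification and Illumina NextSeq500 sequencing came last. Binding signal is each hexamer's read frequency for a factor divided by its frequency for the tag-only sample.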

The next experiment addresses T2, GABPA (Homo sapiens, UniProt Q06546 1-454).
T2 sequence: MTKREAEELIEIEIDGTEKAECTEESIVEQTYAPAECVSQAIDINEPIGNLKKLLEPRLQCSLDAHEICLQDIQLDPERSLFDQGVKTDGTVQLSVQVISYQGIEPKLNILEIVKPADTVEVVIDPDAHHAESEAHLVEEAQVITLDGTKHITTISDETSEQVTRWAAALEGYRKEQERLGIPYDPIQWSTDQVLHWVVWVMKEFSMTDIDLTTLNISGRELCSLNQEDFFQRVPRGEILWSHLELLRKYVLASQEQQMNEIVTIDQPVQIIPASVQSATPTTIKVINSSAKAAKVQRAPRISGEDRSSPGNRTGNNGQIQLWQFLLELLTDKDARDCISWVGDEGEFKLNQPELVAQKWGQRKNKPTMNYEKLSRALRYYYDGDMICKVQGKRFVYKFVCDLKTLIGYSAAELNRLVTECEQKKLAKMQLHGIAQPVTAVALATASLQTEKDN
An outline of the steps: as §1

The target of a further experiment is T3, ERG (Homo sapiens, UniProt P11308 1-479).
T3 sequence: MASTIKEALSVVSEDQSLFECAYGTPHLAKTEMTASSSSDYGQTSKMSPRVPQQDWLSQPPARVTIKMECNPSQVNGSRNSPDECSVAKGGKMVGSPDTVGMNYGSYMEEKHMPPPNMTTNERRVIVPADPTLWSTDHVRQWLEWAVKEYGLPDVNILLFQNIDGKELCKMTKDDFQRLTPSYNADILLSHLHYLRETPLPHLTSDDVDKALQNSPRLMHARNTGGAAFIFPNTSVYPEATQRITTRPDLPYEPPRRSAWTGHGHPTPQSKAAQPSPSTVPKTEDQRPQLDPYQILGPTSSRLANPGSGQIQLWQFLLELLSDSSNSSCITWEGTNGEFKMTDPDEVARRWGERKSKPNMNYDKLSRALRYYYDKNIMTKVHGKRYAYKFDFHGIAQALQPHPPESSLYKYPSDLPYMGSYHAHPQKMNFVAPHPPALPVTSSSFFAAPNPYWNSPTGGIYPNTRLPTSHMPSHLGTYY
The gist of the method: as §1

The target of another experiment is T4, EHF (Homo sapiens, UniProt Q9NZC4 1-300).
T4 sequence: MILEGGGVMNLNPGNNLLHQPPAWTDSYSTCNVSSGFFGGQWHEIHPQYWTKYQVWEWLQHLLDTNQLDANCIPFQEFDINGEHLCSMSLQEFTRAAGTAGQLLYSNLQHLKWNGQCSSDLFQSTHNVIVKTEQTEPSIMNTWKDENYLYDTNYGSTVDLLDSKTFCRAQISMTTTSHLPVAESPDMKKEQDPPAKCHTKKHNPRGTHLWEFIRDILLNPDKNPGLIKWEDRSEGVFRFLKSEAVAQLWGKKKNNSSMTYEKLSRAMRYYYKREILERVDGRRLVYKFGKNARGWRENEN
The gist of the method: as §1

A further experiment addresses SPI1 (Homo sapiens, UniProt P17947 1-270). An outline of the steps:
as §1

Another experiment concerns the target SPIB (Homo sapiens, UniProt Q01892 1-262). An outline of the steps: as §1
A further experiment addresses ETV5 (Homo sapiens, UniProt P41161 1-510). An outline of the steps: as §1
The next experiment concerns the target T5, ETV2 (Homo sapiens, UniProt O00321 1-342).
T5 sequence: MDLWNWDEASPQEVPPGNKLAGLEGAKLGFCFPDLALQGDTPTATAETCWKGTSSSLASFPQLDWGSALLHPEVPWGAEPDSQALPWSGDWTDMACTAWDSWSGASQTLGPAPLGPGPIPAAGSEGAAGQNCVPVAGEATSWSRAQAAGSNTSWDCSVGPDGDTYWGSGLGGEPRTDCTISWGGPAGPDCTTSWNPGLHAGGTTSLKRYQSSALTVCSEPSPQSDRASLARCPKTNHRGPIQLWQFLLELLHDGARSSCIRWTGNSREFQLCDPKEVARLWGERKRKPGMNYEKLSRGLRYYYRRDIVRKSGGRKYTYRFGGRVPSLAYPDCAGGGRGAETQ
An outline of the steps:
as §1

A further experiment concerns the target T6, ERF (Homo sapiens, UniProt P50548 1-548).
T6 sequence: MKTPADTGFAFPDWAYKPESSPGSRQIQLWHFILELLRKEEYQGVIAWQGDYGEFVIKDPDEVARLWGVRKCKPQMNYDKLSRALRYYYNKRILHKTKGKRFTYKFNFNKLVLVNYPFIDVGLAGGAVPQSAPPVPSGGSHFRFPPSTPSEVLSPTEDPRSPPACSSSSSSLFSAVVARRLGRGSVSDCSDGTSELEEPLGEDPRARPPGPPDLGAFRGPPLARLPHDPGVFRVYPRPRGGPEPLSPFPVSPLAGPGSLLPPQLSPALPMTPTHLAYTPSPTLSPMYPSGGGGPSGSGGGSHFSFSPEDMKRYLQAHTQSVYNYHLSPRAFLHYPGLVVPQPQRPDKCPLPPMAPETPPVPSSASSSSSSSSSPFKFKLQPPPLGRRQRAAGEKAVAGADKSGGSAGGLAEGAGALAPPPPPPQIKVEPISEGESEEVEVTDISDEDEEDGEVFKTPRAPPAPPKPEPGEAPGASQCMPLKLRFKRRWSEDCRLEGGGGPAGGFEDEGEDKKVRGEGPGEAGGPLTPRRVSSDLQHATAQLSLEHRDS
The gist of the method: as §1

A further experiment concerns the target T7, ETS2 (Homo sapiens, UniProt P15036 1-469).
T7 sequence: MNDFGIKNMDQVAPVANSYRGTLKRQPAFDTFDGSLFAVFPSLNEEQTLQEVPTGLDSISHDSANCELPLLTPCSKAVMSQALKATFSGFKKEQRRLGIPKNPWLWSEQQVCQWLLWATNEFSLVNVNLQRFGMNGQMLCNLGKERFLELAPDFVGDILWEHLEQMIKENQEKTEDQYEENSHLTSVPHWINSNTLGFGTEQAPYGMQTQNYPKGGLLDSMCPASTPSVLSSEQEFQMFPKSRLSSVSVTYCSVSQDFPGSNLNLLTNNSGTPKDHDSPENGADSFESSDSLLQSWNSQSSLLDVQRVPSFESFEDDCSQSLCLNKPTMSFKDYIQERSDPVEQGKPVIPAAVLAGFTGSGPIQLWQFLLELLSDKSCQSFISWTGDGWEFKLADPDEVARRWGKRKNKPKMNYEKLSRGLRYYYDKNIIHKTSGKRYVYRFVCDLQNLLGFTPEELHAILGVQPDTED
An outline of the steps: as §1

The next experiment concerns the target T8, SPDEF (Homo sapiens, UniProt O95238 1-335).
T8 sequence: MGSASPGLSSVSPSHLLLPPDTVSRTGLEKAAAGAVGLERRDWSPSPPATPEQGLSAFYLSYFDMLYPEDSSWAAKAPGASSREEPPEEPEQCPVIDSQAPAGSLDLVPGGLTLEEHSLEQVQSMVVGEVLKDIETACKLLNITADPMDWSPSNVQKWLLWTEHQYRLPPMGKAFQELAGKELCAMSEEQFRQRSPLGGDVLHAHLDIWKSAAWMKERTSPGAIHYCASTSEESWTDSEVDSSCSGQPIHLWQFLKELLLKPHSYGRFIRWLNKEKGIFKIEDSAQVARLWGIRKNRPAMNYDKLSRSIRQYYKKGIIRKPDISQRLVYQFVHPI
The gist of the method: as §1

For another experiment, the target named is T9, ETV7 (Homo sapiens, UniProt Q9Y603 1-341).
T9 sequence: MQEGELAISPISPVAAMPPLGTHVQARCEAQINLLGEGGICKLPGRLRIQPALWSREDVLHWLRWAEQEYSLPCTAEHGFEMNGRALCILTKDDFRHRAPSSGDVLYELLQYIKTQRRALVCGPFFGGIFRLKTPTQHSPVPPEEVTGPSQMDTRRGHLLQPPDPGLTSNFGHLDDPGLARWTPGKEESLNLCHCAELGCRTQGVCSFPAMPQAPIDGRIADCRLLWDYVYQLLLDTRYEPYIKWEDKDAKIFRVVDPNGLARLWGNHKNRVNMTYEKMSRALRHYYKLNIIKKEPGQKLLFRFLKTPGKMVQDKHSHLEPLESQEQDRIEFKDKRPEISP
The gist of the method:
as §1

The target in another experiment is ETV6 (Homo sapiens, UniProt P41212 1-452). The gist of the method:
as §1

A further experiment concerns the target ETV1 (Homo sapiens, UniProt P50549 1-477). The gist of the method:
as §1

The target in a further experiment is T10, ETV3L (Homo sapiens, UniProt Q6ZN32 1-361).
T10 sequence: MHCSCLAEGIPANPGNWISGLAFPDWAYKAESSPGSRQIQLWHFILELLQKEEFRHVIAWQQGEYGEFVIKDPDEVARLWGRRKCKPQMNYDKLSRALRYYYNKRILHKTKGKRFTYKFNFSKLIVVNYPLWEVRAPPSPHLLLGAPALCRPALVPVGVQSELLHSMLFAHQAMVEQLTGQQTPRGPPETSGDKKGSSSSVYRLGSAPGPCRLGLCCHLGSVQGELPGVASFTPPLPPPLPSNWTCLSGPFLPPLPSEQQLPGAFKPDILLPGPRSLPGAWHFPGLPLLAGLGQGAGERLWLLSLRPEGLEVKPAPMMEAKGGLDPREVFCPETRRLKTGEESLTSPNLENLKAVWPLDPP
The gist of the method:
as §1

A further experiment has as its target T11, ETV3 (Homo sapiens, UniProt P41162-2 1-143).
T11 sequence: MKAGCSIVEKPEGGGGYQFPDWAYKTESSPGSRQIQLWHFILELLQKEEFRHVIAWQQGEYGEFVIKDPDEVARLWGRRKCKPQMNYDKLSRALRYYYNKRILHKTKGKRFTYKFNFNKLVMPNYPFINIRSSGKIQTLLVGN
The gist of the method: as §1

Sequence of SPIB (Q01892 whole entry): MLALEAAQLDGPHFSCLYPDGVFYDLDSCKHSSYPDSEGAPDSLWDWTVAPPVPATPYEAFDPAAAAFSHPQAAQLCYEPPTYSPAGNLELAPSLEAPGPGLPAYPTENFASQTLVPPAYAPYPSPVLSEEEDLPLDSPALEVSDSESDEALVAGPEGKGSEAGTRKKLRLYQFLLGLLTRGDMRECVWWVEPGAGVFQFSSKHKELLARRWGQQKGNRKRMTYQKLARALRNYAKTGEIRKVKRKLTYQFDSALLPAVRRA
Sequence of ETV6 (P41212 whole entry): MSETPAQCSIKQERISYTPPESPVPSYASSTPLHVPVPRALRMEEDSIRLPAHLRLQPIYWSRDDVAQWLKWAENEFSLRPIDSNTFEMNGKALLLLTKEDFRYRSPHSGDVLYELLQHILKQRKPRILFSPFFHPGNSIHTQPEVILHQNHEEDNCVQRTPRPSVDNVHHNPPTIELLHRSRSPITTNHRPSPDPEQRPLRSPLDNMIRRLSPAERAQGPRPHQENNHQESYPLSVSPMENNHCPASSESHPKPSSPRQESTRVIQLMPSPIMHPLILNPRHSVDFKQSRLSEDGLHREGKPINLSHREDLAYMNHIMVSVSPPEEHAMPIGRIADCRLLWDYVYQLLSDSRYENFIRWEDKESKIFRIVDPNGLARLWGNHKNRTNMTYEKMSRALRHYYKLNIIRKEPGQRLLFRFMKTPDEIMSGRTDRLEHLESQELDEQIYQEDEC
Sequence of ETV5 (P41161 whole entry): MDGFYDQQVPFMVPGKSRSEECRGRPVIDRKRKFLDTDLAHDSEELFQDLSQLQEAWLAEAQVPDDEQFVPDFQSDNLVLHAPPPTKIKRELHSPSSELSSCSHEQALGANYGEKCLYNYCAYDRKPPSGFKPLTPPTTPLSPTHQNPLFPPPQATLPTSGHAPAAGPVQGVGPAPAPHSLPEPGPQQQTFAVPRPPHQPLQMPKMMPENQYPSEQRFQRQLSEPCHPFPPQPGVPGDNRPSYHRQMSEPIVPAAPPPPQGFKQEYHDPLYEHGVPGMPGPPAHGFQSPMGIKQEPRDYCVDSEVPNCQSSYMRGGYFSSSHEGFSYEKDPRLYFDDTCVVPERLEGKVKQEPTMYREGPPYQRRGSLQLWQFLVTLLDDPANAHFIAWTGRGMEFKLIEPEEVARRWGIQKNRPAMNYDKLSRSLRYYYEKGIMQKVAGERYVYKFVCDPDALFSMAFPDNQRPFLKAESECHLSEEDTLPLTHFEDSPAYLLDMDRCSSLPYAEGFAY
Sequence of ETV1 (P50549 whole entry): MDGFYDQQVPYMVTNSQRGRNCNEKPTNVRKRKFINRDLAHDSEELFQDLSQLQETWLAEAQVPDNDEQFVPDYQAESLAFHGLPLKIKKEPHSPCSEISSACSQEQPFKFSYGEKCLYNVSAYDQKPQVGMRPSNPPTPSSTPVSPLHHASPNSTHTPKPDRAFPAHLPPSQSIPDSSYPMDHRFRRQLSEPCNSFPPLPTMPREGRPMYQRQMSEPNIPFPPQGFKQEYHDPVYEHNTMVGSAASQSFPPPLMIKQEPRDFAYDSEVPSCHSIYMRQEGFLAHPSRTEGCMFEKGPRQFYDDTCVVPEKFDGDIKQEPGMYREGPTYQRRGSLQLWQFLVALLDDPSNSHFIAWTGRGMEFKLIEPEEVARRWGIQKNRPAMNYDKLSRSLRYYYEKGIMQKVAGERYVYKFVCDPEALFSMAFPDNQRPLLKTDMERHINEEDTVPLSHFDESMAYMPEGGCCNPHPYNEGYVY

For TGGGAA, the binding signal in the experiment with ELK1 was 1.08 fold enrichment (6-mer frequency, TF over GST control); with GABPA, 1.05 fold enrichment (6-mer frequency, TF over GST control); in the experiment with ERG it was 1.02 fold enrichment (6-mer frequency, TF over GST control); in the experiment with EHF it was 1.04 fold enrichment (6-mer frequency, TF over GST control); with SPI1 it was 1.21 fold enrichment (6-mer frequency, TF over GST control); with SPIB it was 1.05 fold enrichment (6-mer frequency, TF over GST control). The binding signal is 1.04 fold enrichment (6-mer frequency, TF over GST control) with ETV5; 1.02 fold enrichment (6-mer frequency, TF over GST control) in the experiment with ETV2; 1.04 fold enrichment (6-mer frequency, TF over GST control) with ERF; 1.02 fold enrichment (6-mer frequency, TF over GST control) in the experiment with ETS2; 1.01 fold enrichment (6-mer frequency, TF over GST control) with SPDEF; 1.09 fold enrichment (6-mer frequency, TF over GST control) with ETV7. The binding signal with ETV6 is 1.17 fold enrichment (6-mer frequency, TF over GST control).

For AGGATG, the binding signal is 1.1 fold enrichment (6-mer frequency, TF over GST control) in the experiment with ERG; 1.09 fold enrichment (6-mer frequency, TF over GST control) with EHF; 1.1 fold enrichment (6-mer frequency, TF over GST control) with SPIB; 1.09 fold enrichment (6-mer frequency, TF over GST control) with ETV5; 1.05 fold enrichment (6-mer frequency, TF over GST control) with ETV1; 1.06 fold enrichment (6-mer frequency, TF over GST control) with ETV3L. Further, the binding signal with ETS2 was 1.07 fold enrichment (6-mer frequency, TF over GST control); with SPDEF, 1.51 fold enrichment (6-mer frequency, TF over GST control); in the experiment with ETV7, 1.04 fold enrichment (6-mer frequency, TF over GST control); with ETV3 it was 1.13 fold enrichment (6-mer frequency, TF over GST control); with ETV6, 1.08 fold enrichment (6-mer frequency, TF over GST control).
